The structures appear in SMILES notation.

The target in test [1] is T1, Mitogen-activated protein kinase 12 (Homo sapiens) (UniProt P53778).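 Also: values are averaged p38gamma kinase inhibition readings, compounds tested at 1 µM.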
T1 sequence (whole entry): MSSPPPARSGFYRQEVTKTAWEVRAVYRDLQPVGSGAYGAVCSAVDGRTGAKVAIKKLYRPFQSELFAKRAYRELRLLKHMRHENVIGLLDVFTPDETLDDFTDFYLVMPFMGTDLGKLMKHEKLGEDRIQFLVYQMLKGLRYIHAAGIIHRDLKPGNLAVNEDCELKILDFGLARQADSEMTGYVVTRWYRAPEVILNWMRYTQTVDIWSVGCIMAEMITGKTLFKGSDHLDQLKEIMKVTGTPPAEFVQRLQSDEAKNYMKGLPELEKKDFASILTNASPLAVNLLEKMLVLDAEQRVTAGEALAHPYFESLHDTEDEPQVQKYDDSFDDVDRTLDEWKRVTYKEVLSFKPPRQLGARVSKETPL
To be noted: at 1 µM.

For test [2], the target named is SRSF protein kinase 1 (Homo sapiens) (UniProt Q96SB4). To be noted: at 0.1 µM.
Test [3] has the same target. To be noted: at 1 µM.
In test [4] the target is Phosphatidylinositol 4,5-bisphosphate 3-kinase catalytic subunit alpha isoform (Homo sapiens) (UniProt P42336). The conditions noted are these: at 0.1 µM.
Test [5] shares this target. To be noted: at 1 µM.
For test [6], the target named is T2, Phosphatidylinositol 4,5-bisphosphate 3-kinase catalytic subunit delta isoform (Homo sapiens) (UniProt O00329).
T2 sequence (whole entry): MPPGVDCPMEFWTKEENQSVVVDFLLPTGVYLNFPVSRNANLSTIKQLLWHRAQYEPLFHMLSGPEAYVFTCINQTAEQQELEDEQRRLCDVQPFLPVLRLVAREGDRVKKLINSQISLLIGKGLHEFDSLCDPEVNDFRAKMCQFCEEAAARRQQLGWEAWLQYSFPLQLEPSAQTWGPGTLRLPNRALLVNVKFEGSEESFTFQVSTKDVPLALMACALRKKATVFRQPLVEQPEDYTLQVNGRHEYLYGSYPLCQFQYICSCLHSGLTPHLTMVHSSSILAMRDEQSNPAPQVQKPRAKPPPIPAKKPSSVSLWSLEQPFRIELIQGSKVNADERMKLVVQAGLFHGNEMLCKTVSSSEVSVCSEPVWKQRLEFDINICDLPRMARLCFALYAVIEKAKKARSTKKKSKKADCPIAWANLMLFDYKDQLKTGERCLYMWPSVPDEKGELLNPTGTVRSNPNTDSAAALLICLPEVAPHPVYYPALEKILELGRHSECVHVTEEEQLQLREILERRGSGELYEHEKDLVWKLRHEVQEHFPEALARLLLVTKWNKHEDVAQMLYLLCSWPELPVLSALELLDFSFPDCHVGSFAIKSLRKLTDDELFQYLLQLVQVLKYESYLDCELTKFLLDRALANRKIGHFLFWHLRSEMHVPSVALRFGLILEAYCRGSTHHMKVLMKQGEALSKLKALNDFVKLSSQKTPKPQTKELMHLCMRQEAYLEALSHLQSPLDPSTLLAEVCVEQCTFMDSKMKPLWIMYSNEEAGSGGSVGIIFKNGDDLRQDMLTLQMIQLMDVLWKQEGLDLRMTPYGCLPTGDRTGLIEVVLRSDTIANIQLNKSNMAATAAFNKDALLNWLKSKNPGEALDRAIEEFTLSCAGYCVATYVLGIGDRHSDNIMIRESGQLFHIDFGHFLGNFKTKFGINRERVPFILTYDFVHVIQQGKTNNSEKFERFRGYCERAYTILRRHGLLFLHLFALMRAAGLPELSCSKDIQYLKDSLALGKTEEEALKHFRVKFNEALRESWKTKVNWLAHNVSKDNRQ
The conditions noted are these: at 0.1 µM.

Test [7] concerns the target T2, Phosphatidylinositol 4,5-bisphosphate 3-kinase catalytic subunit delta isoform (Homo sapiens). To be noted: at 1 µM.
Test [8] addresses Phosphatidylinositol 4-kinase beta (Homo sapiens) (UniProt Q9UBF8). The conditions noted are these: at 0.1 µM.
The target is the same in test [9]. The conditions noted are these: at 1 µM.
Test [10] addresses Sphingosine kinase 1 (Homo sapiens) (UniProt Q9NYA1). To be noted: at 0.1 µM.

Sequence of SRSF protein kinase 1 (Homo sapiens) (Q96SB4 whole entry): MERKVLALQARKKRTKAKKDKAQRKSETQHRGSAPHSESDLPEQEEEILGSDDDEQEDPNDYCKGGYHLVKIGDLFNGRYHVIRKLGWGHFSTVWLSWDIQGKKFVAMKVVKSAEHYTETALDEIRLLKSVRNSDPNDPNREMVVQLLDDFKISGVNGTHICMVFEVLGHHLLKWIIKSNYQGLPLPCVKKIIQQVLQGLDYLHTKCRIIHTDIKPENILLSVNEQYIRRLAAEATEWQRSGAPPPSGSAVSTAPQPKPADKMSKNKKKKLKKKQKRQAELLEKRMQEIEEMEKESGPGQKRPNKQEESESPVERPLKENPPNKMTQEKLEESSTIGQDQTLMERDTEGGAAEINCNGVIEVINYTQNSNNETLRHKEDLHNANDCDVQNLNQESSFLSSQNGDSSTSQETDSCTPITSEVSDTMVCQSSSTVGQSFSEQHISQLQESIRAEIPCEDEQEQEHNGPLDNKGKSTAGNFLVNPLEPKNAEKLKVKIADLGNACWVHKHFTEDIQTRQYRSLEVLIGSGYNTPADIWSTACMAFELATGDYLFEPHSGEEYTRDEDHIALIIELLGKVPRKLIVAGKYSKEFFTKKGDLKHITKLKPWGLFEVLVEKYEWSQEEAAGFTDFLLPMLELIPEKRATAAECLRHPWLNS
Sequence of Sphingosine kinase 1 (Homo sapiens) (Q9NYA1 whole entry): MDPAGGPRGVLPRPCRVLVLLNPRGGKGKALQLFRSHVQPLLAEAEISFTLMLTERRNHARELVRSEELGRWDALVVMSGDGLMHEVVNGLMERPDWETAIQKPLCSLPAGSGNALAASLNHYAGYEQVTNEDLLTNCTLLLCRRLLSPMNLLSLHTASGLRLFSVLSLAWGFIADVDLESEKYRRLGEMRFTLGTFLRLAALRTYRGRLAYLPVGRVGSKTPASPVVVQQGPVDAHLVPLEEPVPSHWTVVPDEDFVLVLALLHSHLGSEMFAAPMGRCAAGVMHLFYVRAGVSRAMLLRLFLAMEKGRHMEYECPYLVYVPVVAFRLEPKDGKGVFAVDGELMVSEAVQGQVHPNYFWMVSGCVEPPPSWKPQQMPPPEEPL
Sequence of Phosphatidylinositol 4,5-bisphosphate 3-kinase catalytic subunit alpha isoform (Homo sapiens) (P42336 whole entry, canonical isoform): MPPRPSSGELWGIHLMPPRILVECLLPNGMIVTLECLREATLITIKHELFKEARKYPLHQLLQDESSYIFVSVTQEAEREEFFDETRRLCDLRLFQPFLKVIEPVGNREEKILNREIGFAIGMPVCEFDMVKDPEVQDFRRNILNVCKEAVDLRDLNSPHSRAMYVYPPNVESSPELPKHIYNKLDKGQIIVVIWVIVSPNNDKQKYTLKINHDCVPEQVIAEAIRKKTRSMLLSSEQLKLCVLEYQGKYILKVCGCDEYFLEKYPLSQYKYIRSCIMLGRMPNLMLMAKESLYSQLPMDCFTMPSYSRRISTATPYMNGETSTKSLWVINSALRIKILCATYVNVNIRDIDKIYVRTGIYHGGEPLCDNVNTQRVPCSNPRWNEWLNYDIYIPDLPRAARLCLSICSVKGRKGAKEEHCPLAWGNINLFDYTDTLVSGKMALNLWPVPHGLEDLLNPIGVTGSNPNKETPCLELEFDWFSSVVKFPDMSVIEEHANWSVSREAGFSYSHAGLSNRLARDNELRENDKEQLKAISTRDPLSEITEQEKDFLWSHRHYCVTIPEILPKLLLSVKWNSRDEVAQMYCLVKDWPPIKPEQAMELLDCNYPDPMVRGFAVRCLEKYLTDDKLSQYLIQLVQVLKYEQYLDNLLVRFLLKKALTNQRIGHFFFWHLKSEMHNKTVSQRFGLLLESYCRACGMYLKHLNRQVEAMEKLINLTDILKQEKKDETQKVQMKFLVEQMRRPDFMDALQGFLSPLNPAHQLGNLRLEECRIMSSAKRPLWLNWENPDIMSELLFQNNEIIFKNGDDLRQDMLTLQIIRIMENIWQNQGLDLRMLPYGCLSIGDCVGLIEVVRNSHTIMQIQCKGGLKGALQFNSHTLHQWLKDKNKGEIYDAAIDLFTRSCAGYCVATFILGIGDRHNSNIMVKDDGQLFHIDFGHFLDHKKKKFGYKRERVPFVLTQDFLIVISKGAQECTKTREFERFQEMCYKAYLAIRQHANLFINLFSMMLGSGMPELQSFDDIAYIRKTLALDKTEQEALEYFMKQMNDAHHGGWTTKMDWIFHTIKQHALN
Sequence of Phosphatidylinositol 4-kinase beta (Homo sapiens) (Q9UBF8 2-816 limits assumed): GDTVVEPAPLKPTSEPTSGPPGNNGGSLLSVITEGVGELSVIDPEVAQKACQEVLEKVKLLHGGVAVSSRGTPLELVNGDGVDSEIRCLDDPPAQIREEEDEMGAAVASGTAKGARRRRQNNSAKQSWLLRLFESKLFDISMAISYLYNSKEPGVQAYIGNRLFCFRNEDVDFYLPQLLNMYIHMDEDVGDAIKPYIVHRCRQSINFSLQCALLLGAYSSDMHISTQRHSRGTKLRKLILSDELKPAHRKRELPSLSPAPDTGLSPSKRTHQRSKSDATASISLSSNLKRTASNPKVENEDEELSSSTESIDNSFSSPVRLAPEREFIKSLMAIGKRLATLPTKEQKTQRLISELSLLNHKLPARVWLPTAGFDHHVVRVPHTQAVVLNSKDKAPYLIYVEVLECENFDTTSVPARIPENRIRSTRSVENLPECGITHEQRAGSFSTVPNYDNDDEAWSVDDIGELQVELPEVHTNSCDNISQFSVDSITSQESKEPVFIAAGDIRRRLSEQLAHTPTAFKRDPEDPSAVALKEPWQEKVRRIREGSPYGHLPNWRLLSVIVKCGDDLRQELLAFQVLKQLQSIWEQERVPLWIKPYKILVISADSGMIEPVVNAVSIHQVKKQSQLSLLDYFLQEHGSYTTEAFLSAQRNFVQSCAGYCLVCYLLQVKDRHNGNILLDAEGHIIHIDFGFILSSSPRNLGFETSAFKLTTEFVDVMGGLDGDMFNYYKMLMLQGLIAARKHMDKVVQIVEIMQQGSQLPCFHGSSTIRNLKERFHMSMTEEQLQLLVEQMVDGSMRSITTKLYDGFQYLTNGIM

For `C[C@@H](Oc1cc(-n2cnc3ccc(OC4CCN(C)CC4)cc32)sc1C(N)=O)c1ccccc1Cl`, the inhibition was 5.86% in test [1]; -2.69% in test [2]; -1.4% in [3]; 5.06% in test [4]; 19.7% in test [5]; 9.45% in [6]. Further, the inhibition is 62.5% in [7], -3.18% in test [8], 3.72% in test [9] and -2.98% in test [10].
Turning to `Fc1ccc(-c2ncn(C3CCNCC3)c2-c2ccnc(Oc3ccc(F)c(F)c3)n2)cc1`, the inhibition in test [2] is -3.26%; in [3], -1.49%; in [4], 3.43%; in test [5] it was 3.41%; in test [6], 1.7%; in test [7] it was 3.53%. Moreover, the inhibition in test [8] is -1.47%; in [9] it was 1.86%; in test [10], 1.28%.
Regarding `CN(C)c1ccc2c(c1)/C(=C/Nc1ccc(S(N)(=O)=O)cc1)C(=O)N2`, the inhibition in test [1] is 1.82%; in [2] it was -1.68%; in [3], -2.04%; in test [4] it was 0.45%; in test [5], 4.82%; in test [6] it was 0.7%. Further, the inhibition in test [7] is 4.54%; in test [8], -6.01%; in test [9] it was 3.23%; in [10], 3.41%.
As to `NC(=O)c1ccc(Oc2nccc(-c3c(-c4ccc(F)cc4)ncn3C3CCNCC3)n2)cc1`, the inhibition in test [2] was -2.65%; in test [3], -1.89%; in test [4], 6.13%; in [5], 8.85%; in test [6] it was 0.53%; in [7], 5.87%. Further, the inhibition stood at 2.26% in test [8], 2.71% in test [9] and 2.48% in test [10].
As to `COc1cc(C)c(N(C)C(=O)CN(C)C)cc1Nc1nc(Nc2cccc(F)c2C(N)=O)c2cc[nH]c2n1`, the inhibition in test [1] is 1.09%; in [2], -1.96%; in test [3], -3.38%; in test [4] it was 0.08%; in test [5], -0.5%; in test [6] it was 0.21%. The inhibition in test [7] was 1.56%; in test [8], 3.54%; in test [9], 0.7%; in test [10], 0.03%.
Consider `COC(=O)Nc1nc2ccc(Sc3ccc(NC(=O)Nc4cc(C(F)(F)F)ccc4F)cc3)cc2[nH]1`, for which the inhibition in test [1] was 2.22%; in [2], -1.15%; in test [3], -0.09%; in test [4], -1.35%; in test [5], 8.27%; in [6], 0.7%. For the same compound, the inhibition in [7] was 10.2%; in [8], 1.21%; in test [9] it was -4.04%; in [10] it was 0.39%.
Consider `CCc1nccc2c1nc(-c1nonc1N)n2CC`, for which the inhibition in [1] is 3.91%; in test [2], -2.2%; in test [3], -4.41%; in test [4] it was -0.95%; in test [5] it was 1.38%; in test [6] it was 1.47%. Moreover, the inhibition is 4.23% in test [7], -3.69% in test [8], 1.82% in [9] and 0% in [10].
With `NS(=O)(=O)c1ccc(Nc2cc(-c3ccc(O)c(F)c3)n[nH]2)cc1`, the inhibition in [1] is -2.2%; in test [2] it was 1.32%; in [3], 1.27%; in test [4], -2.99%; in test [5], 2.09%; in test [6], -0.68%. Also, the inhibition worked out at 2.48% in test [7], 7.96% in test [8], 9.37% in test [9] and 3.64% in [10].
Take `NCc1ccc(-n2c(-c3nonc3N)nc3cnccc32)cc1`: the inhibition in test [1] is 3.74%; in test [2] it was -2.56%; in [3] it was -1.45%; in test [4], 4.81%; in [5] it was 4.8%; in test [6] it was 3.69%. The inhibition in test [7] is 6.07%; in test [9], 5.38%; in [10] it was 1.89%.
On to `Cc1nnc(-c2ccc(C)c(-c3ccc(C(=O)NCc4ccc(Cl)cc4)cc3)c2)o1`, for which the inhibition in [1] is 3.42%; in test [2], -1.29%; in test [3] it was -1.82%; in [4], 3.66%; in test [5] it was 2.48%; in test [6], 2.02%. Besides, the results for the inhibition in test [7], in test [9] and in test [10] were 3.9%, -0.13% and 0.23%, respectively.
Regarding `O=C(Nc1ccc(Oc2ccc3[nH]c(NC(=O)c4ccccc4)nc3c2)cc1)Nc1cc(C(F)(F)F)ccc1F`, the inhibition in [1] was 3.12%; in test [2], -0.76%; in test [3], 7.91%; in [4], 0.59%; in test [5] it was 8.12%; in test [6], -0.81%. Further, the inhibition in test [7] was 8.31%; in test [8], 1.83%; in test [9], -2.27%; in test [10], 0.81%.
For `COc1ccc2cc(-c3c(-c4ccncc4)nc(-c4ccc([S+](C)[O-])cc4C)n3C)ccc2c1` (configuration not stated), the inhibition in [1] was -0.09%; in test [2], -0.31%; in test [3], -0.89%; in [4], -2.02%; in test [5], -0.83%; in test [6], -2.38%. In addition, the inhibition was -1.78% in [7], 2.91% in [8], -0.88% in [9] and -0.09% in test [10].
As for `COc1ccc2cc(-c3c(-c4ccncc4)nc(-c4ccc(S(C)(=O)=O)cc4C)n3C)ccc2c1`, the inhibition is 3.33% in [1]; -2.04% in test [2]; -2.87% in test [3]; 3.62% in test [4]; 3.55% in test [5]; 1.31% in [6]. In addition, the figures for the inhibition in [7], in test [9] and in test [10] were 1.59%, 0.34% and 2.55%, respectively.
Consider `C[C@@H](Oc1cc(-n2cnc3ccc(OCC4CCN(C)CC4)cc32)sc1C(N)=O)c1ccccc1Cl`, for which the inhibition was 6.25% in test [1]; -2.59% in test [2]; -1.67% in [3]; 8.19% in test [4]; 27.3% in test [5]; 15.6% in test [6]. Also, the inhibition was 74.6% in test [7], -6.34% in test [8] and 1.45% in [10].
On to `CCC(=O)Nc1ccc(C)c(-c2ccc(C(=O)NCC3CC3)cc2)c1`, for which the inhibition in test [1] is 4.44%; in test [2] it was -3.31%; in test [3], -2.74%; in test [4], 2.7%; in [5], 0.64%; in [6] it was 0.57%. Moreover, the inhibition in test [7] is -0.59%; in test [8], -0.74%; in test [9], -0.15%; in [10], -3.42%.
With `CCc1ccc(Oc2nccc(-c3c(-c4ccc(F)cc4)ncn3C3CCNCC3)n2)cc1`, the inhibition in test [2] is -2.85%; in test [3], -3.81%; in test [4] it was 3.74%; in test [5] it was 3.81%; in test [6], 1.87%; in [7], 6.26%. In addition, the inhibition in test [8] was 3.17%; in [9], 2.82%; in [10], 1.33%.
As for `Fc1ccc(-c2ncn(C3CCNCC3)c2-c2ccnc(Oc3ccc(Oc4ccccc4)cc3)n2)cc1`, the inhibition in [2] is -3.18%; in [3], -2.43%; in test [4], 3.74%; in test [5], 2.92%; in [6] it was -0.16%; in test [7], 2.82%. The inhibition in test [8] was -2.22%; in [9], 5.8%; in [10] it was 1.17%.
Turning to `O=C(Nc1n[nH]c2nc(-c3ccc(O)cc3)c(Br)cc12)C1CC1`, the inhibition was 16.6% in test [1]; -0.67% in test [2]; 0.36% in test [3]; 6.93% in test [4]; 6% in test [5]; 3.58% in [6]. The inhibition in test [7] was 6.8%; in [8], -5.7%; in [9], 3.27%; in test [10] it was -0.06%.

The values are drawn from ChEMBL document CHEMBL1961873, “Compounds: GSK PKIS; Assays: Nanosyn kinase panel” (2012).
